# In PubChem BioAssay (Tox21):
# Records with an inconclusive call do not appear. Unmarked numbers belong to inactive results. The source made the active and inactive calls. The call rests on the fitted dose curve.
# Biological target: Muscarinic acetylcholine receptor M1 (Homo sapiens) (UniProt P11229)
# Experiment: Cholinergic receptor muscarinic 1 (CHRM1) small molecule antagonists, cell-based qHTS assay (AID 1963588); further: nearly all actives have a fitted effect of over 40% in size
# Conditions: CHRM1-CHO antagonist mode, calcium flux fluorescence; series mostly up to 61.5 µM; activity, negative = inhibition: at the top concentration
# Procedure, shortened: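 Compounds were tested at 15 concentrations in three independent runs. Dye-loaded CHRM1-CHO cells were exposed 5 min at room temperature before stimulation by acetylcholine added at 50nM. Intracellular calcium was read kinetically on FDSS for 3 min.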
# On the % scale 0 is the no-effect control and ±100 the full control effect.
# Muscarinic acetylcholine receptor M1 (Homo sapiens), sequence (P11229 whole entry, looked up): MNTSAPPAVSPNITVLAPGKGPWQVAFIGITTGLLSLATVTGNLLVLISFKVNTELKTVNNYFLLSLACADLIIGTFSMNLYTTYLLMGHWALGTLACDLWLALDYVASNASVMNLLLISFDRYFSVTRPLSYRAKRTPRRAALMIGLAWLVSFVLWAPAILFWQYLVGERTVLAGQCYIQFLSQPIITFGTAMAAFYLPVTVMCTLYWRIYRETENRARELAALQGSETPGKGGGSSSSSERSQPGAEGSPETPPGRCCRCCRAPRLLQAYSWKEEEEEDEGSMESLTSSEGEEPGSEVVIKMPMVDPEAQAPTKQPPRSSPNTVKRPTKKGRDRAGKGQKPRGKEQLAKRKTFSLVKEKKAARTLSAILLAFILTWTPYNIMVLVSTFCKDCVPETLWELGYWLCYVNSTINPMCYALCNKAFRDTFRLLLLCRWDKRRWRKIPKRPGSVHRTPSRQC
Compound,"activity, negative = inhibition",Potency
C=C1C(=C/C=C2\CCC[C@]3(C)[C@@H]([C@H](C)/C=C/[C@@H](O)C4CC4)CC[C@@H]23)C[C@@H](O)C[C@@H]1O,-1.28% [at 28.3 µM],–
Nc1cccc2c(N)cccc12,90.1%,–
CC1(C)CCC[C@]2(C)[C@H]3CCO[C@]3(C)CC[C@@H]12,-3.55%,–
O=C(NCC(O)CO)c1c(I)c(C(=O)NCC(O)CO)c(I)c(N(CCO)C(=O)CO)c1I (stereo not given),22.7% [at 28.3 µM],–
S=P(N1CC1)(N1CC1)N1CC1,32.5%,–
O=C1Cc2ccccc2C1,10.5%,–
Cc1c(C)n(Cc2ccccc2)c2ccc(C(=O)OCCN(C)C)cc12,-4.04% [at 28.3 µM],–
C=C(C)C(=O)OCC(O)COc1ccc(C(C)(C)c2ccc(OCC(O)COC(=O)C(=C)C)cc2)cc1 (stereo not given),2.88%,–
COc1cc(Cl)c(OC)cc1N,1.31%,–
Nc1ccc(N)c([N+](=O)[O-])c1,5.55%,–
CC1CCCC1,5.55%,–
CN1[C@@H]2CC(OC(=O)[C@H](CO)c3ccccc3)C[C@H]1[C@@H]1O[C@@H]12 (stereo not given in full),–,inactive
CS(=O)(=O)c1ccc([C@@H](CC2CCCC2)C(=O)Nc2cnccn2)cc1Cl,-5.05%,–
CCCCOC(=O)c1ccccc1C(=O)OCC(CC)CCCC (stereo not given),-5.17%,–
CN1CCC(N(Cc2cccs2)c2ccccc2)CC1,-1.74% [at 28.3 µM],–
COc1ccc2ccccc2c1,4.1%,–
CCOC(=O)CC(=O)C(=O)OCC,4.09%,–
Cc1nc(-c2ccccn2)ncc1C(=O)Nn1cc(C)c2cc(F)ccc21,6.91%,–
COCCOC,-5.41%,–
COC(=O)[C@H]1[C@H]2C[C@@H]3c4[nH]c5cc(OC)ccc5c4CCN3C[C@H]2C[C@@H](OC(=O)/C=C/c2ccc(O)c(OC)c2)[C@@H]1OC,8.31% [at 28.3 µM],–
